The values below come from PubChem BioAssay (Tox21).

Values joined by “and” are separate entries in the source; they are usually repeats but may differ in a detail not shown here. Equal values may be shown once. Inconclusive results are not listed. Unmarked numbers belong to inactive results. Active and inactive are the calls of the source. The call rests on the fitted dose curve; in most records, active means well fitted inhibition curve with a large enough effect in the signal ratio in the repeat runs (not every such curve was filed as active); inconclusive means weak or mixed curves, or effect the other way; inactive means no such curve, though single readings can be large or run the other way; the % refers to the signal ratio.
On the % scale 0 is the no-effect control and ±100 the full control effect; potency means the concentration at half of the fitted maximal effect.

Chain of Androgen receptor (Homo sapiens) (P10275 whole entry, looked up): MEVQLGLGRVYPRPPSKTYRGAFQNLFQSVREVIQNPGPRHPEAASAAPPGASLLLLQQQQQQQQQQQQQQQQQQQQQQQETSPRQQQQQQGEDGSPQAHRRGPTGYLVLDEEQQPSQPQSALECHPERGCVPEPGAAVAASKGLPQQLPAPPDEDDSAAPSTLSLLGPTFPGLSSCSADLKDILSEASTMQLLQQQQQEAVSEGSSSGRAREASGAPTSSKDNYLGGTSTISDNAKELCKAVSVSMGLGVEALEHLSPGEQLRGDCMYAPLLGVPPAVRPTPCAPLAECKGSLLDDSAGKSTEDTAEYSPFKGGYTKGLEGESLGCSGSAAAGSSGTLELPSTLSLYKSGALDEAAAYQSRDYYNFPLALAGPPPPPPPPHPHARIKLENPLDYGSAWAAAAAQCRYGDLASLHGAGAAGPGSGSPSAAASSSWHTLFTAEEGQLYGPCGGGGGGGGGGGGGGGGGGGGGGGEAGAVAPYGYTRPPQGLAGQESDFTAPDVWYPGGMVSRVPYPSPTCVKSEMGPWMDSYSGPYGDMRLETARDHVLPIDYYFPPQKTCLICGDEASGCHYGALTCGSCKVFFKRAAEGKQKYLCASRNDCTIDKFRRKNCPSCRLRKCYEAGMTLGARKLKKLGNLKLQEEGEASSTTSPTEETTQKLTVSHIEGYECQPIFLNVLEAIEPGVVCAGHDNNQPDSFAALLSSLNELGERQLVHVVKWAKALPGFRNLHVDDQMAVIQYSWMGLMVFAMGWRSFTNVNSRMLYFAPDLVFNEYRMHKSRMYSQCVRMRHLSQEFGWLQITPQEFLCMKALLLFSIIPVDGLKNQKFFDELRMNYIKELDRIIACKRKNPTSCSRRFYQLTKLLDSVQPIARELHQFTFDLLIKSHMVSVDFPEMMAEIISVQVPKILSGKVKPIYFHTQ

The assay deals with Androgen receptor (Homo sapiens) (UniProt P10275). The assay is described as follows: qHTS assay to identify small molecule antagonists of the androgen receptor (AR) signaling pathway (AID 743035). The note with it: HEK293 AR-UAS-bla, R1881-stimulated, beta-lactamase FRET, 16 h; series mostly up to 58.5 µM; activity change, negative = inhibition: at the top concentration. The text has this:
National Center for Advancing Translational Sciences [NCATS]
NIH Chemical Genomics Center [NCGC]
U.S. Environmental Protection Agency [EPA]
National Institutes of Environmental Health Sciences [NIEHS]
National Toxicology Program [NTP]
U.S. Food and Drug Administration [FDA]
Androgen receptor (AR), a nuclear hormone receptor, plays a critical role in AR-dependent prostate cancer and other androgen related diseases. Endocrine disrupting chemicals (EDCs) and their interactions with steroid hormone receptors like AR may cause disruption of normal endocrine function as well as interfere with metabolic homeostasis, reproduction, developmental and behavioral functions. To identify the compounds that inhibit AR signaling, GeneBLAzer AR-UAS-bla-GripTite cell line (Invitrogen, Carlsbad, CA, USA) containing a beta-lactamase reporter gene under control of an Upstream Activator Sequence (UAS) stably integrated into HEK293 cells was used to screen the Tox21 10K compound library.
Tox21 Assay Protocol Summary:
AR-bla cells were dispensed at 2,000 cells/5 uL of assay medium per well into black wall/clear-bottom 1536-well plates using a Multidrop Combi (ThermoFisher Scientific, Waltham, MA) dispenser. After the assay plates were incubated at a 37C and 5% CO2 for 4 hr, 23 nL of compounds dissolved in DMSO, positive controls or DMSO only was transferred to the assay plate by a Pintool station (Kalypsys, San Diego, CA), followed by addition of 1 uL of agonist (R1881) in culture medium using a Bioraptr Flying Reagent Dispenser (FRD) workstation (Beckman Coulter, Indianapolis, IN, USA). The plates were incubated at a 37C and 5% CO2 for 16 h. After 1 uL of LiveBLAzerTM B/G FRET substrate was added using a Bioraptr FRD, the plates were incubated at room temperature for 2 h and fluorescence intensity was measured by an Envision plate reader (PerkinElmer, Shelton, CT).
On the technique in general: Quantitative high-throughput screening tests each substance at several concentrations.
Turning to `Fc1ccc([C@@H]2CCNC[C@H]2COc2ccc3c(c2)OCO3)cc1`, the Potency is 13.4 µM (active). `Clc1ccc2nsnc2c1NC1=NCCN1`: the “activity change, negative = inhibition” value is -12.4%.

`CCCCCCCC/C=C/CCCCCCCC1=NCCN1CCO`: the Potency was 49 µM (active). Consider `NNC(=O)c1cccc(C(=O)NN)c1`, for which the “activity change, negative = inhibition” value is 0.092%. On to `CCC(C)Nc1ccc(NC(C)CC)cc1` (centres undefined), for which the Potency was 8.88 µM (active). Turning to `CC(C)(C)C(=O)OCOC(=O)C1N2C(=O)CC2S(=O)(=O)C1(C)C` (centres undefined), the Potency is 6.74 µM (active). The same measure, in the same setting: the figure for `Cc1ccc(O)c2ncccc12` is 26.8 µM (active). With `CC[C@H](c1ccc(O)cc1)[C@@H](CC)c1ccc(O)cc1`, the Potency is 8.11 µM (active) and 21.9 µM (active). As for `CC1(C)CCC(C)(C)c2cc(C(=O)Nc3ccc(C(=O)O)cc3)ccc21`, the Potency is 49 µM (active).

As for `Cc1cc(O)c2ccccc2c1O`, the “activity change, negative = inhibition” value is -1.92%.

In the case of `C=C(C)C(=O)OCC[N+](C)(C)C`, the “activity change, negative = inhibition” value was -0.549%. In the case of `NNc1nc(-c2ccc([N+](=O)[O-])cc2)cs1`, the Potency is 24.5 µM (active). Consider `COc1cc(-c2nc(NC(=O)c3cc4cc(C)cc(C)c4n3CC(=O)O)sc2CCC2CCCCC2)c(OC)cc1Cl`, for which the Potency is 5.65 µM (active). Regarding `CC(C)(C)CC(C)(C)c1ccc(O)c(Cc2ccc(Cl)cc2Cl)c1`, the “activity change, negative = inhibition” value is -3.85%.

With `CSc1ccc(/C=C2/C(C)=C(CC(=O)O)c3cc(F)ccc32)cc1`, the “activity change, negative = inhibition” value was -4.14%. Same read-out and setting: the figure for `O=C(O)c1ccc(Cl)c(Cl)c1` is -6.09%. With `COc1cccc2c1C(=O)c1c(O)c3c(c(O)c1C2=O)C[C@@](O)(C(=O)CO)C[C@@H]3O[C@H]1C[C@H](N)[C@H](O[C@@H]2CCCCO2)[C@H](C)O1`, the Potency was 8.49 µM (active). As to `CN(C)c1ccc(C2(c3ccc(N(C)C)cc3)OC(=O)c3cc(N(C)C)ccc32)cc1`, the “activity change, negative = inhibition” value was -10.1%. Consider `CCCCCCCCCOC(=O)c1ccc(O)cc1`, for which the Potency was 24.2 µM (active). As for `CCCCCCCCCCC=O`, the “activity change, negative = inhibition” value was 0.2% [at 78.9 µM]. Take `CS(=O)(=O)CCNCc1ccc(-c2ccc3ncnc(Nc4ccc(OCc5cccc(F)c5)c(Cl)c4)c3c2)o1`: the “activity change, negative = inhibition” value is 6.95%. `CCc1cc(Cc2cc(CC)cc(C(C)(C)C)c2O)c(O)c(C(C)(C)C)c1`: the Potency is 13.8 µM (active). The same measure, in the same setting: the figure for `C=CC(=O)OCC(CO)(COC(=O)C=C)COC(=O)C=C` is 3.9 µM (active) and 4.9 µM (active); for `O=C(Oc1ccccc1)c1ccccc1C(=O)Oc1ccccc1` it is 49 µM (active); for `CCCCN(CCCC)c1ccc(C(=O)c2ccccc2C(=O)O)c(O)c1` it is 39.3 µM (active). With `CCCCCCCCCCCCCC[P+](CCCC)(CCCC)CCCC` (tested in a mixture with another compound), the Potency was 1.75 µM (active). As to `CCCCCCCCCCCCCCCC(=O)OC[C@H](O)[C@H]1OC(=O)C(O)=C1O`, the “activity change, negative = inhibition” value was -3.11%.

Take `ON=C1CCCC1`: the “activity change, negative = inhibition” value is 1.61% [at 78.9 µM]. As to `N=C1C=CC(=C(c2ccc(N)cc2)c2ccc(N)cc2)C=C1`, the Potency is 2.19 µM (active). `CN1CCN(CCC(=O)N2c3ccccc3Sc3ccc(C(F)(F)F)cc32)CC1`: the “activity change, negative = inhibition” value was -22%. Consider `N#CSc1ccc(N)c([N+](=O)[O-])c1`, for which the Potency is 43.9 µM (active).

On to `CC(C)OC(=O)c1cc2c(OCC(O)CNC(C)(C)C)cccc2[nH]1` (centres undefined), for which the “activity change, negative = inhibition” value was -8.39%.

Consider `CCCC(=O)OC[C@@H](OC(=O)CCC)[C@@H](OC(=O)CCC)[C@H](Cn1c2nc(=O)[nH]c(=O)c-2nc2cc(C)c(C)cc21)OC(=O)CCC`, for which the “activity change, negative = inhibition” value is -19.1%. Take `C=CC(=O)OCC(CO)(COCC(COC(=O)C=C)(COC(=O)C=C)COC(=O)C=C)COC(=O)C=C`: the Potency is 1.93 µM (active).
